In the library only some 3.3% were active in any assay of this set; here they are far more common.
HTT ATP protect: qHTS Multiplex Assay to Identify Dual Action Probes in a Cell Model of Huntington: Cytoprotection (ATP); PC12 HTT-Q103 induced, cytoprotection, ATP luminescence, 40 h; Potency, µM (top dose mostly 56.4 µM), most hits filed as activators; hit rate 0.14% among 230,000; AID 1471, 2008; further: nearly all actives have a fitted effect of over 45% in size
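Huntington model: PC12 line, ecdysone-inducible HTTQ103 exon1–GFP, tebufenozide 100 nM. Test articles in a dose series. Endpoint luminescence from cellular ATP.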
HTT aggregate: qHTS Multiplex Assay to Identify Dual Action Probes in a Cell Model of Huntington: Aggregate Formation (GFP). hit rate 1.1% among 220,000. Potency, µM (highest dose often 46.1 µM), actives largely listed as inhibitors. PC12 HttQ103-GFP aggregates, Acumen cytometry, 40 h; further: nearly all actives have a fitted effect of over 60% in size
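Aggregates are detected as GFP objects 1–25 µm with signal 6 STDEV over background in lysates of induced PC12 cells. These carry Huntingtin exon 1 with 103 glutamines fused to GFP under an ecdysone promoter; compounds titrated.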
ALOX12 inhib: qHTS Assay for Inhibitors of 12-hLO (12-human lipoxygenase); Polyunsaturated fatty acid lipoxygenase ALOX12 (Homo sapiens), P18054; purified 12-hLO, xylenol orange hydroperoxide absorbance; Potency, µM (titrated, usually from 57.1 µM), most hits filed as inhibitors; hit rate 0.12% among 150,000; further: nearly all actives have a fitted effect of over 55% in size
Target sequence (P18054 whole entry, looked up): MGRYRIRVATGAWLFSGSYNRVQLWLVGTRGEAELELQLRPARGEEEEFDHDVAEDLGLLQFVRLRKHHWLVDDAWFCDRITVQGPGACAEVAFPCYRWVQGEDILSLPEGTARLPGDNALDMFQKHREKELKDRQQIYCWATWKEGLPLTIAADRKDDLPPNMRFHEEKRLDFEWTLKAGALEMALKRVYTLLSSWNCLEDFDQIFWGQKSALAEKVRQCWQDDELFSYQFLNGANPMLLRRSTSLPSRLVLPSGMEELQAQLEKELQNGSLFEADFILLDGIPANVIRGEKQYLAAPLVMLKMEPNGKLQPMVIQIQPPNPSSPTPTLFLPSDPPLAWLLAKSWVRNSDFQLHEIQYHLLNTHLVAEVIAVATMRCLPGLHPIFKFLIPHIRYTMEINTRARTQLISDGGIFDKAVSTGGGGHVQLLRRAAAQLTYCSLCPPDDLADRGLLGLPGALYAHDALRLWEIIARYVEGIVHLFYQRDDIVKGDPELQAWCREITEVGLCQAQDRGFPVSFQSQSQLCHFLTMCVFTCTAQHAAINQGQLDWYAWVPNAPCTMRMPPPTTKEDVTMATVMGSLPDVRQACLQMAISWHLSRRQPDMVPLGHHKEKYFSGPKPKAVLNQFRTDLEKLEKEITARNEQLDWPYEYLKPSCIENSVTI
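Purified human 12hLO (150 nM), preincubated 15 min with compound, then 40 uM arachidonic acid for 30 min, room temperature, Hepes pH 7.0 with 0.01% Triton X-100. Hydroperoxide detected by ferrous iron/xylenol orange; 573/405 nm absorbance ratio gives reaction progress.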
IMPase cell inh: qHTS Assay for Identifying the Cell-Membrane Permeable IMPase Inhibitors; Inositol monophosphatase 1 (Rattus norvegicus), P97697; 120,000 tested, under 10 active; inhibition (IP1 accumulation), % at 46.1 µM; AID 901, 2007; CHO-M1 cells, IP1 accumulation, HTRF TR-FRET ratio; active means well fitted curve in the direction sought with a large enough effect in the signal ratio, not every such curve was filed as active; inconclusive means small, poorly fitted or top-dose-only effect, or a change in a side signal; inactive means no such curve, though single readings can be large or run the other way; the % refers to the signal ratio;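 further: cells stimulated with carbachol in lithium chloride buffer; higher means more IMPase inhibition seen as more IP1 and lower FRET ratio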
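Carbachol-driven Gq signalling in CHO-M1 cells (2000/well) generates IP1. Compounds that block IMPase raise IP1 and so reduce the FRET signal from Eu-anti-IP1 and d2-IP1 after a 10 min room-temperature lysis.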
PNC inhibitor: High Content Assay for Compounds that inhibit the Assembly of the Perinucleolar Compartment | hit rate 3.1% among 140,000 | activity change (PNC), negative = inhibition, % at 10 µM | PC3M PTB-GFP, PNC prevalence imaging, 16 h; stronger effect = lower value;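 active means readout at or below -70, meaning at least 70% loss of cells showing the perinucleolar compartment, a nuclear body marking cancer cells; inconclusive means readout between -30 and a set limit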
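Compounds are pinned in duplicate onto adhered PC3M cells stably expressing GFP-tagged PTB and incubated 16 h at 37 C. Cells are then fixed, nuclei stained with Hoechst, and PNC-positive cells counted.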
NPSR antagonist: qHTS Assay for Antagonists of the Neuropeptide S Receptor: cAMP Signal Transduction | hit rate 1% among 220,000 | AID 1461, 2008 | CHO-NPSR cells, cAMP TR-FRET, antagonist mode | Potency, µM (highest dose often 38.3 µM), usual class: inhibitors; further: nearly all actives have a fitted effect of over 50% in size
Hits are given with their value; – = inactive; ? = inconclusive; · = no result given; ! = repeats disagree; [ ] = dose if it differs, or a comment. Unless noted, the call rests on the fitted dose curve; in most records, active means well fitted curve in the direction sought with a large enough effect; inconclusive means small, poorly fitted or top-dose-only effect, or another doubt; inactive means no such curve, though single readings can be large; an effect the other way counts as inactive or inconclusive.

SMILES	HTT ATP protect	HTT aggregate	ALOX12 inhib	IMPase cell inh	PNC inhibitor	NPSR antagonist
Cc1ccc(O)cc1 (tested in a mixture with another compound)	–[10 µM]	·	–[11.4 µM]	·	·	·
CC1CC(C)C(=O)[C@H](C(O)CC2CC(=O)NC(=O)C2)C1 (some centres undefined)	·	·	–	·	·	·
Cc1cc(C=C2C(=O)NC(=S)NC2=O)c(C)n1-c1ccc2c(c1)OCO2	–[10 µM]	–	–	–	?	12.6µM
C[C@H]1C[C@@H](C)C(=O)[C@@H]([C@H](O)CC2CC(=O)NC(=O)C2)C1	–[10 µM]	0.355µM	–	–	·	–
O=C(c1cccc(Cl)c1)C1CCCN(Cc2cccc3cnccc23)C1 (centres undefined)	–[10 µM]	–[9.22 µM]	·	·	·	–
COc1ccc2c(c1)[C@]13CCCC[C@@H]1[C@H](C2)NCC3	–[1.9 µM]	·	–	–	·	·
CCC(=NCCO)c1c(O)n(C2CCCCC2)c(=O)[nH]c1=O	–[0.074 µM]	–	–	–	–	–
C/C=C(\C)C(=O)O[C@@H]1C(C)=C2[C@H]([C@@H]1OC(=O)CCCCCCC)[C@@](C)(OC(C)=O)C[C@@H](OC(=O)CCC)[C@@]1(O)[C@H]2OC(=O)[C@]1(C)O	–[1.9 µM]	·	–	–	·	·
O=C(O)c1cccc2c1NC(c1cccc([N+](=O)[O-])c1)C1CC(Sc3ccccc3[N+](=O)[O-])C(Cl)C21 (centres undefined)	·	·	·	·	·	10µM
CCCCCn1c(=O)c(C(=O)NCc2ccncc2)c(O)c2ccccc21	–[10 µM]	22µM	?	–	–	?
Cc1cc(C=C2C(=O)NC(=O)NC2=O)c(C)n1-c1ccc2c(c1)OCO2	–[10 µM]	–	–	–	–	–
Cc1cc(OC(=O)CCNC(=O)OC(C)(C)C)c2c3c(c(=O)oc2c1)CCC3	–[0.074 µM]	–[9.22 µM]	–	–	-109	?
O=c1cccc2n1C[C@H]1C[C@@H]2CN(CCO)C1	–	·	·	·	·	·
C[C@]12CC(=CO)C(=O)C[C@@H]1CC[C@@H]1[C@@H]2CC[C@@]2(C)[C@H]1CC[C@]2(C)O	·	·	·	·	·	6.3µM
CCN1CCN(c2ncnc3ccc(Br)cc23)CC1	–[0.074 µM]	7.1µM	–	–	?	?
CC(C)(C)c1cc(O)ccc1O	31.6µM!	?	–[11.4 µM]	·	·	·
C=CCN1CCc2cccc3c2[C@@H]1Cc1ccc(O)c(O)c1-3	–[1.9 µM]	·	–	–	·	·
N[C@H](Cn1cc(I)c(=O)[nH]c1=O)C(=O)O	–[1.9 µM]	·	·	·	·	·
CCC(=NCc1ccc2c(c1)OCO2)c1c(O)n(C2CCCCC2)c(=O)[nH]c1=O	–[10 µM]	?	–	–	-83	?
c1ccc(CCN2CCC(N3CCN(c4ccccc4)CC3)CC2)cc1	–	–	–	–	-100	–
Cc1cccn2c(NCC3CCCO3)c(C(C)C)nc12 (centres undefined)	–	–	–	–	-126.5	–
C[N+]1(C)CCc2cc3c(cc2[C@@H]1[C@@H]1OC(=O)c2c1ccc1c2OCO1)OCO3	–[1.9 µM]	·	–	–	·	·
CO[C@@H]1CC=C2CCN3CCC4=C(CC(=O)OC4)[C@]23C1	–[1.9 µM]	·	–	–	·	·
C[C@]12CCC(=O)C=C1CC[C@@H]1[C@@H]2CC[C@@]2(C)[C@H]1CC[C@]2(C)O	?	·	–[0.00818 µM]	·	·	–
CC(C)C[C@H]1C(=O)N2CCCC2[C@]2(O)O[C@](NC(=O)[C@@H]3C=C4c5cccc6[nH]c(Br)c(c56)C[C@H]4N(C)C3)(C(C)C)C(=O)N12 (some centres undefined)	?	–	·	·	·	12.6µM
SMILES	HTT ATP protect	HTT aggregate	ALOX12 inhib	IMPase cell inh	PNC inhibitor	NPSR antagonist
O=C1NC(c2cccnc2)Nc2sc3c(c21)CCCC3 (centres undefined)	–[10 µM]	–	–	–	-100	–
O=C1CN(C(=O)CN2CCCCC2)C(c2ccccc2)c2cc(Br)ccc2N1 (centres undefined)	–	–	–	–	-92	–
C=C[C@@H]1CN2CC[C@@H]1C[C@H]2[C@H](O)c1ccnc2ccccc12	–	·	·	·	·	·
FC(F)(F)c1ccc2c(c1)N(CCCN1CCN(CCCl)CC1)c1ccccc1S2	–	–	?	–	–	7.9µM
Cc1ccc(-c2cc(-c3ccc(C)cc3)[n+](C)o2)cc1	·	3.2µM	–	·	–	–
CC(=O)NC(Cc1ccc(N(CCCl)CCCl)cc1)C(=O)O (centres undefined)	–[10 µM]	–	–	–	–	–
CCOC(=O)C(NC(C)=O)C(OC(C)=O)c1cccc(N(CCCl)CCCl)c1 (centres undefined)	–[10 µM]	–	–	–	-118.9	–
CC1C(=O)OC2C1CC[C@@]1(C)C=CC(=O)[C@@]3(C)O[C@@]213 (some centres undefined)	35µM	·	–	·	·	·
O=C(Nc1ccc(Cl)cc1)Nc1ccc(Cl)c(Cl)c1	–	11µM	·	·	·	·
C/C=C(\C)C(=O)OC1C(C)=C2C(C1OC(=O)CCCCC)C(C)(OC(C)=O)CC(OC(=O)CCC)C1(O)C2OC(=O)C1(C)O (centres undefined)	–[10 µM]	?	·	·	·	4µM
Cc1cc[c]([Sb]2[O][C@H]([C@H](O)[C@H](O)C(=O)O)[C@@H](CO)[O]2)cc1	–[10 µM]	·	–[11.4 µM]	·	·	·
NC(N)=Nc1ccc2[nH]c3c(c2c1)C[C@]1(O)[C@@H]2Cc4ccc(O)c5c4[C@]1(CCN2CC1CC1)[C@H]3O5	–[1.9 µM]	·	?	–	·	·
O=c1c(C=Nc2cccnc2Cl)c(O)n(CCCCl)c(=O)n1C1CCCCC1	–[10 µM]	–	–	–	–	10µM
O=C(O)c1cc[c]([Hg][S]c2ncnc3nc[nH]c23)cc1	–[10 µM]	·	?	·	·	·
CCCCn1c(O)c(C(CC)=NCCN2CCCCC2)c(=O)[nH]c1=O	–	–	–	–	-89	–
COc1cc2c3cc1Oc1cc(ccc1O)C[C@@H]1c4c(cc(OC)c(O)c4Oc4ccc(cc4)C[C@H]3N(C)CC2)CCN1C	·	?	–	·	-97.1	–
O=C(O)[C@@H](O)[C@@H](O)[C@@H]1[O][Sb][O][C@@H]1CO	?	·	–[11.4 µM]	·	·	·
O=C1CN=C(c2ccccc2)c2cc(Br)ccc2N1Cc1cc(=O)n2ccccc2n1	–[10 µM]	–	–	·	-88	–
CC/C(=N\N1CCCCCC1)c1c(O)n(-c2ccccc2C)c(=O)[nH]c1=O	·	–	–	·	-95	–
Ic1ccccc1CN[C@@H]1C2CCN(CC2)[C@H]1C(c1ccccc1)c1ccccc1	–[1.9 µM]	·	–	–	·	·
CC(C)[C@@]1(NC(=O)[C@@H]2C[C@H]3c4cccc5[nH]cc(c45)C[C@@H]3N(C)C2)O[C@@]2(O)[C@H]3CCCN3C(=O)[C@@H](Cc3ccccc3)N2C1=O	–	·	·	·	·	·
CCOc1ccccc1N=C1SCCCN1C	–[10 µM]	–	–	–	–	–
COC(=O)C[C@]1(C(=O)OC)CN(C#N)N(c2ccc(Cl)cc2)C12c1ccccc1-c1ccccc12	–[10 µM]	5.6µM	–	–	-100	–
CCCCn1c(O)c(C(CC)=Nc2cccc(C(=O)O)c2)c(=O)[nH]c1=O	–[10 µM]	–	–	–	-90	–
